Inconclusive results are not listed. Calls of active or inactive are those of the source. The call rests on the fitted dose curve; in most records, active means well fitted inhibition curve with a large enough effect; inconclusive means small, poorly fitted or top-dose-only effect; inactive means flat fitted curve, though single readings scatter.
Columns and labels:
Assay in all cases: qHTS profiling for inhibitors of Plasmodium falciparum proliferation (AID 504749); further: nearly all actives have a fitted effect of over 60% in size
Details in all cases: P. falciparum in erythrocytes, SYBR Green DNA, 72 h; series mostly up to 28.7 µM
CP305 = tested on: CP305
Outline: (§1)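 Quantitative HTS: compounds pinned into medium, infected erythrocytes added (0.3% parasitemia, 2.5% hematocrit), 72 h culture at 37 C under 5% CO2. Saponin/Triton lysis with SYBR Green I, overnight RT, then fluorescence read.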

CP315 = tested on: CP315
Outline: as §1

CP325 = tested on: CP325
Outline: as §1

CP329 = tested on: CP329
Outline: as §1

CP335 = tested on: CP335
Outline: as §1

DFO2036 = tested on: DFO2036
Outline: as §1

DIV14 = tested on: DIV14
Outline: as §1

DIV17 = tested on: DIV17
Outline: as §1

DIV30 = tested on: DIV30
Outline: as §1

Dd2 = tested on: Dd2
Outline: as §1

Measured: Potency

COc1ccc(/C=C/C(=O)OCCC(C)C)cc1
inactive: all assays above

CC1(O)CCC(C(C)(C)O)CC1 (stereo unspecified)
inactive: all assays above

CCCCCCCCCCCCOCCCN
inactive: all assays above

[O]=[Bi][O][Bi]=[O]
inactive: all assays above

FCOC(C(F)(F)F)C(F)(F)F
inactive: all assays above

CCN(CC)CCOc1ccccc1OC
inactive: all assays above

O=C1N=C2SCCN2C(=O)C1Cc1ccc(Cl)cc1 (stereo unspecified)
inactive: all assays above

S=C1SCN(Cc2ccccc2)CN1Cc1ccccc1
inactive: all assays above

O=C(O)CCCC/C=C(\c1ccccc1)c1cccnc1
inactive: all assays above

CO[C@H]1C[C@@H]2CC[C@@H](C)[C@@](O)(O2)C(=O)C(=O)N2CCCC[C@H]2C(=O)O[C@H]([C@H](C)C[C@@H]2CC[C@@H](OC(=O)C(C)(CO)CO)[C@H](OC)C2)CC(=O)[C@H](C)/C=C(\C)[C@@H](O)[C@@H](OC)C(=O)[C@H](C)C[C@H](C)/C=C/C=C/C=C/1C
inactive: all assays above

COc1ccc(C(=O)CCC(=O)O)c2ccccc12
inactive: all assays above

COC(=O)c1ccccc1O
inactive: all assays above

CCOC(C)OCC
inactive: all assays above

CCCCCCCCCCCC(=O)OCC(O)CO (stereo unspecified)
inactive: all assays above

CC1CCCCN1CCCOC(=O)c1ccccc1 (stereo unspecified)
inactive: all assays above

CN[C@@H]1[C@H](O[C@H]2[C@H](O[C@H]3[C@H](O)[C@@H](O)[C@H](N=C(N)N)[C@@H](O)[C@@H]3N=C(N)N)O[C@@H](C)[C@]2(O)C=O)O[C@@H](CO)[C@H](O)[C@H]1O
inactive: all assays above

C[C@@](Cc1ccc(O)c(O)c1)(NN)C(=O)O
inactive: all assays above

CCCCCCCCCC(=O)NO
inactive: all assays above

O[C@@H]([C@H](O)[C@H](O)CBr)[C@H](O)CBr
inactive: all assays above

OCC1(CO)COC(C(Cl)(Cl)Cl)OC1
inactive: all assays above

OCCCNc1ccccc1
inactive: all assays above

C(=C\c1ccncc1)/c1ccccc1
inactive: all assays above

FC(F)(F)COCC(F)(F)F
inactive: all assays above

CCOC(=O)c1cc(-c2ccccc2)nc2ccc(C)cc12
inactive: all assays above

CN(Cc1ccccc1)Cc1ccccc1
inactive: all assays above

c1ccc(-n2cnnn2)cc1
inactive: all assays above

COc1ccc(/C=C/C(=O)O)cc1
inactive: all assays above

CN1c2c(nc(N)[nH]c2=O)NCC1CNc1ccc(C(=O)NC(CCC(=O)O)C(=O)O)cc1 (stereo unspecified)
inactive: all assays above

CCN(CC)CCOc1ccc2nc(N(C)C)sc2c1
inactive: all assays above

CC(C)O
inactive: all assays above

O=P(O)(O)OC[C@H](O)CO
inactive: all assays above

CC12CCC(C[N+](C)(CCC[N+](C)(C)C)C1)C2(C)C (stereo unspecified)
inactive: all assays above

CCC(C(=O)NC(N)=O)c1ccccc1 (stereo unspecified)
inactive: all assays above

O=C(O)/C=C/C(=O)Nc1ccc(S(=O)(=O)Nc2nccs2)cc1
inactive: all assays above

CO/N=C(\C(=O)N[C@@H]1C(=O)N2C(C(=O)[O-])=C(C[n+]3cccc4c3CCC4)CS[C@H]12)c1csc(N)n1
inactive: all assays above

O=C1c2ccccc2CN2C(=O)c3ccccc3CN12
not listed: DIV17
inactive: all other assays above

CCCCCCCCCCCCCCCCCC(=O)OC[C@@H](O)[C@H]1OC[C@H](O)[C@H]1O
not listed: DIV14 | DIV30
inactive: all other assays above

FC(F)(F)C(F)(F)C(F)(F)C(F)(F)C(F)(F)F
not listed: DIV14
inactive: all other assays above
